{
  "source": "the supplement of paper PMC11001985",
  "data": [
    {"compound": "C#CCNC(=O)CCSSCCC(=O)NCCc1ccc(C=O)c(C=O)c1", "experiment": "lysine labeling ratio R10:1 (500 µM / 50 µM probe), SILAC-ABPP in living cells; higher = lower intrinsic lysine reactivity toward the probe, active = 2 or less", "settings": "HeLa; probe concentrations 500 vs 50 µM", "how_it_was_run": "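For each lysine, R is the median over forward and reverse replicates of the filtered median MS1 peptide ratio of high probe to low probe. The probe, an alkyne-tagged, disulfide-linked lysine probe, was given at 500 µM or 50 µM to living SILAC light and heavy HeLa cells in PBS at room temperature, with label swaps. Values are capped at 20.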", "values": [
      {"target": "STOML2 (lysine site: K187) (UniProt Q9UJZ1)", "lysine labeling ratio R10:1": "1.1 (active)"},
      {"target": "UniProt Q15149 (lysine site: K1573)", "lysine labeling ratio R10:1": "2.01 (inactive)"},
      {"target": "UniProt Q29980 (lysine site: K196)", "lysine labeling ratio R10:1": "4.62 (inactive)"},
      {"target": "COL5A1 (lysine site: K57) (UniProt P20908)", "lysine labeling ratio R10:1": "1.11 (active)"},
      {"target": "VCL (lysine site: K453) (UniProt P18206)", "lysine labeling ratio R10:1": "3.28 (inactive)"},
      {"target": "TLN1 (lysine site: K1221) (UniProt Q9Y490)", "sequence (Q9Y490 whole entry)": "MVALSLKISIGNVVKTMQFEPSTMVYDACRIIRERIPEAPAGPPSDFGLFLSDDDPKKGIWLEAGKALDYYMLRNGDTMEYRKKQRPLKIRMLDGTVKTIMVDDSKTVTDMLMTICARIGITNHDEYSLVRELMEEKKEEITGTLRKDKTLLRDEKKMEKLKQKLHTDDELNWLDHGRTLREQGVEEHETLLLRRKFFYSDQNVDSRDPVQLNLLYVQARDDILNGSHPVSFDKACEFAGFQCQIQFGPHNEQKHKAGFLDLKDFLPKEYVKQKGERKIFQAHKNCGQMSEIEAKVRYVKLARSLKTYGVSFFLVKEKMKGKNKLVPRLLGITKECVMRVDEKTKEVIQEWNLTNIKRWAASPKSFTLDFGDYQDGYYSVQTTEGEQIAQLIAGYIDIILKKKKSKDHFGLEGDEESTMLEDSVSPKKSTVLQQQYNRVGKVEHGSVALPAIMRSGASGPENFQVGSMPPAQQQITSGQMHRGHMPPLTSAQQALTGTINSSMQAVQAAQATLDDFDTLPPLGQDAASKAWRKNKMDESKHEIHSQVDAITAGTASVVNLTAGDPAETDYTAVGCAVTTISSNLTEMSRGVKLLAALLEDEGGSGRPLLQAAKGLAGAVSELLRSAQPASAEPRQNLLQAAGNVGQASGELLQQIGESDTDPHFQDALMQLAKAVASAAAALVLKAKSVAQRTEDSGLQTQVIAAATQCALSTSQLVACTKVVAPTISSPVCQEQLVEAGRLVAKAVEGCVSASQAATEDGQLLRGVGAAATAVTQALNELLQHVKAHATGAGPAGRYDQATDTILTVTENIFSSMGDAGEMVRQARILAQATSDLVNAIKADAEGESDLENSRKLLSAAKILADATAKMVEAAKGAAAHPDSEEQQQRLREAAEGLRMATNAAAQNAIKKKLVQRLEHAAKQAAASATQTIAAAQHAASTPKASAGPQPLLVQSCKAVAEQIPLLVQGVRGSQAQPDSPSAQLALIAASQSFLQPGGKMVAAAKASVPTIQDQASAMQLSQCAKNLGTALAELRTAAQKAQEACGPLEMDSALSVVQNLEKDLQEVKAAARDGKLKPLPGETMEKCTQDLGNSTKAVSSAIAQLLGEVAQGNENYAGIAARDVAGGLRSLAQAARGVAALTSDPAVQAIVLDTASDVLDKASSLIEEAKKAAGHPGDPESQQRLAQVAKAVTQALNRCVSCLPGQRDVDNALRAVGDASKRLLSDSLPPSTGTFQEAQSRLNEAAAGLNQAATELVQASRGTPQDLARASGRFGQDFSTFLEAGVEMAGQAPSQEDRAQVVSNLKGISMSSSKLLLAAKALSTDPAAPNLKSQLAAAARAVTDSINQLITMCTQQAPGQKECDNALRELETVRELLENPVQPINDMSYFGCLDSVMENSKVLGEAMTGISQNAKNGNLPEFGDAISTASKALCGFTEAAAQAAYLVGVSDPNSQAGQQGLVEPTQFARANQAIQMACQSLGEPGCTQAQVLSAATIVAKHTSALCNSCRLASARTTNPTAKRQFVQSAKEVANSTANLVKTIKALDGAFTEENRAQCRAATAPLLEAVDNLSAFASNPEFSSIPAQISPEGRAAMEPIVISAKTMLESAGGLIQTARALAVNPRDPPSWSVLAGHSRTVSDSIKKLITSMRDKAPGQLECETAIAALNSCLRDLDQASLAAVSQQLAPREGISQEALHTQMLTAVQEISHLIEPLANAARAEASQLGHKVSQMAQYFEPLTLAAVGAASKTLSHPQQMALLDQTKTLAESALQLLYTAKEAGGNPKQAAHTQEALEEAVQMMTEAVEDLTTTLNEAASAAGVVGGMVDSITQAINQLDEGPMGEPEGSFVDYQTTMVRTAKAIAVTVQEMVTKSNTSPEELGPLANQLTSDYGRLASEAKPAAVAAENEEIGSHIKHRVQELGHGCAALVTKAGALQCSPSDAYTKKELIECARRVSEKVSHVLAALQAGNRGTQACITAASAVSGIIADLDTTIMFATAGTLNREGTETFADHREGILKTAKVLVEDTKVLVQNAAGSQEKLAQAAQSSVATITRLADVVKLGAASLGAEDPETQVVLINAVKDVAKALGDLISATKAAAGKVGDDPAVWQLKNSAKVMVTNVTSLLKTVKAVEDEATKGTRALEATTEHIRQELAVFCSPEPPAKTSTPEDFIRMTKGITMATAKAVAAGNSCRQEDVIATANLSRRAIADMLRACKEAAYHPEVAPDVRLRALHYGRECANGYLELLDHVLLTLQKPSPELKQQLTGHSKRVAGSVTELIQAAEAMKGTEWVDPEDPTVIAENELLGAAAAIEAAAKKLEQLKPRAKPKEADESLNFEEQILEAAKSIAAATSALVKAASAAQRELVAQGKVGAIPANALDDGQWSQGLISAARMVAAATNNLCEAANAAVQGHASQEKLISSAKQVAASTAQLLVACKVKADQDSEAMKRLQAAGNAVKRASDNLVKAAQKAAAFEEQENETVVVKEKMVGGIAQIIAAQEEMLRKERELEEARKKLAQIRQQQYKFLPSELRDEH", "lysine labeling ratio R10:1": "1.89 (active)"},
      {"target": "UniProt Q9NYQ7 (lysine site: K2131)", "lysine labeling ratio R10:1": "1.56 (active)"},
      {"target": "GPRC5A (lysine site: K14) (UniProt Q8NFJ5)", "lysine labeling ratio R10:1": "6.52 (inactive)"},
      {"target": "CKB (lysine site: K313) (UniProt P12277)", "lysine labeling ratio R10:1": "1.31 (active)"},
      {"target": "MYH9 (lysine site: K1631) (UniProt P35579)", "sequence (P35579 whole entry)": "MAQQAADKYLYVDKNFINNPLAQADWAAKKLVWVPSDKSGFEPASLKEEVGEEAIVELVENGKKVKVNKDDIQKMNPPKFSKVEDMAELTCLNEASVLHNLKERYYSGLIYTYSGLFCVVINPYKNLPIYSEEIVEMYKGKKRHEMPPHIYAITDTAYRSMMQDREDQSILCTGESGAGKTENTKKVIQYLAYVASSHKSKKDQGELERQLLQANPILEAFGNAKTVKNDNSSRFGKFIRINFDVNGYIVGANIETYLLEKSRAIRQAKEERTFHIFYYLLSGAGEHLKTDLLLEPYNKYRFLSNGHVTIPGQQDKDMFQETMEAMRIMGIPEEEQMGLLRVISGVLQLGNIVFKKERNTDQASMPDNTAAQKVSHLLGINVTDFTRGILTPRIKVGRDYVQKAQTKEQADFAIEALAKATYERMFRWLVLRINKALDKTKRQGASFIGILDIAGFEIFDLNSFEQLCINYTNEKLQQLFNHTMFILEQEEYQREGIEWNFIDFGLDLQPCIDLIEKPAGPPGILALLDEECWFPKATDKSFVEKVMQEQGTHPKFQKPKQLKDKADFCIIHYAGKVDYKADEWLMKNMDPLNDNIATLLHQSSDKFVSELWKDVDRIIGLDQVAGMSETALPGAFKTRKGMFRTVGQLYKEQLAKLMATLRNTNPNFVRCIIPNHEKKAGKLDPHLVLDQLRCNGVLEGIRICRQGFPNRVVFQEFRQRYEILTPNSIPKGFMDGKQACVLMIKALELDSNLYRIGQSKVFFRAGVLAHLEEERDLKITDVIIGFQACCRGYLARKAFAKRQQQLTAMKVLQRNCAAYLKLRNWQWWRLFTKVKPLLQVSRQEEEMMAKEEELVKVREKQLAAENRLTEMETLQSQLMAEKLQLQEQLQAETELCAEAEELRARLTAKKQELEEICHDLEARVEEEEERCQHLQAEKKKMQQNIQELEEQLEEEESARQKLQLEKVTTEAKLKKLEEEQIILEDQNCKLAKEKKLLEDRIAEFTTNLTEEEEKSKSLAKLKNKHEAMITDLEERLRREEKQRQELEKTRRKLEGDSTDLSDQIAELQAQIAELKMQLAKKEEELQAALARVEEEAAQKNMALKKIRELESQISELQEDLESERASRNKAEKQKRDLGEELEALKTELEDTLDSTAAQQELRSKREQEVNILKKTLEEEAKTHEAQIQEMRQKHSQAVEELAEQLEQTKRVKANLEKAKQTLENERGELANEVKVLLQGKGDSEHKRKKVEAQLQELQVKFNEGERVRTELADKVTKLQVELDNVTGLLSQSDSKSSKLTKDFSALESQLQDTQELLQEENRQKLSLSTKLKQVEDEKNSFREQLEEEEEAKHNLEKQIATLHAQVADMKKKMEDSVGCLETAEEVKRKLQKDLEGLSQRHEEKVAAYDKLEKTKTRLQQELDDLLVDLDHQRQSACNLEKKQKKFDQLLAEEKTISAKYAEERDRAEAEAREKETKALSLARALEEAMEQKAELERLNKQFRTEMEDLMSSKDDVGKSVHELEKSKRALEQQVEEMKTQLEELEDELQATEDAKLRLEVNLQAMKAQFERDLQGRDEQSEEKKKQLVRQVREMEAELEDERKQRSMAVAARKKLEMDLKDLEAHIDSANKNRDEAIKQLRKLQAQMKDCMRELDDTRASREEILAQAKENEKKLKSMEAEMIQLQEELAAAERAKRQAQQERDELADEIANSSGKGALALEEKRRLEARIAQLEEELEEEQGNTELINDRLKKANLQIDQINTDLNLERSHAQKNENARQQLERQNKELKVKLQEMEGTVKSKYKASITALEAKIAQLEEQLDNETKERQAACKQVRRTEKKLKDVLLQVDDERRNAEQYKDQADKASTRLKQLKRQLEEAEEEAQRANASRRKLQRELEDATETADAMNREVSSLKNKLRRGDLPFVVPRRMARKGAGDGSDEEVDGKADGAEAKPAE", "lysine labeling ratio R10:1": "1.9 (active)"},
      {"target": "SMOC1 (lysine site: K381) (UniProt Q9H4F8)", "lysine labeling ratio R10:1": "1.04 (active)"},
      {"target": "FKBP4 (lysine site: K181) (UniProt Q02790)", "sequence (Q02790 whole entry)": "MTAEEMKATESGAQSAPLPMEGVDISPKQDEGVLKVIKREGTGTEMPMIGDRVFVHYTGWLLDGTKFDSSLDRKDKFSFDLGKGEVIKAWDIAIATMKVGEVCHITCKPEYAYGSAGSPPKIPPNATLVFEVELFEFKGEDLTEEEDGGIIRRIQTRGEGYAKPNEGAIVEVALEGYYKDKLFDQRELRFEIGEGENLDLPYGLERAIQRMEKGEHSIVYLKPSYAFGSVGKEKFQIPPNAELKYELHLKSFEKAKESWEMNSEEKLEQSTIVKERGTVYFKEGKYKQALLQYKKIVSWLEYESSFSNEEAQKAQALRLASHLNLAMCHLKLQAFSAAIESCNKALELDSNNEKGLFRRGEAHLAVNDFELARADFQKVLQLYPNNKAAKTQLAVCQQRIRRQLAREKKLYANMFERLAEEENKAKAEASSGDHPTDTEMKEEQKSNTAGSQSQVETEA", "lysine labeling ratio R10:1": "1.43 (active)"},
      {"target": "VAPB (lysine site: K174) (UniProt O95292)", "lysine labeling ratio R10:1": "1.61 (active)"},
      {"target": "UniProt Q32P28 (lysine site: K363)", "lysine labeling ratio R10:1": "4.24 (inactive)"},
      {"target": "RPL4 (lysine site: K182) (UniProt P36578)", "lysine labeling ratio R10:1": "1.85 (active)"},
      {"target": "HM13 (lysine site: K61) (UniProt Q8TCT9)", "lysine labeling ratio R10:1": "1.69 (active)"},
      {"target": "EZR (lysine site: K400) (UniProt P15311)", "lysine labeling ratio R10:1": "6.03 (inactive)"},
      {"target": "XRCC6 (lysine site: K299) (UniProt P12956)", "lysine labeling ratio R10:1": "1.09 (active)"},
      {"target": "MYH9 (lysine site: K1638) (UniProt P35579)", "lysine labeling ratio R10:1": "3.09 (inactive)"},
      {"target": "EPCAM (lysine site: K168) (UniProt P16422)", "lysine labeling ratio R10:1": "6.35 (inactive)"},
      {"target": "UniProt Q9NYU2 (lysine site: K362)", "lysine labeling ratio R10:1": "3.31 (inactive)"},
      {"target": "HSPD1 (lysine site: K364) (UniProt P10809)", "lysine labeling ratio R10:1": "2.45 (inactive)"},
      {"target": "SDC2 (lysine site: K111) (UniProt P34741)", "lysine labeling ratio R10:1": "1.38 (active)"},
      {"target": "SLC25A13 (lysine site: K235) (UniProt Q9UJS0)", "lysine labeling ratio R10:1": "2.23 (inactive)"},
      {"target": "SERBP1 (lysine site: K68) (UniProt Q8NC51)", "lysine labeling ratio R10:1": "5.36 (inactive)"},
      {"target": "UniProt Q15800 (lysine site: K284)", "lysine labeling ratio R10:1": "1.82 (active)"},
      {"target": "ACSL3 (lysine site: K679) (UniProt O95573)", "lysine labeling ratio R10:1": "2.71 (inactive)"},
      {"target": "UniProt P52803 (lysine site: K180)", "lysine labeling ratio R10:1": "6.21 (inactive)"},
      {"target": "MSN (lysine site: K64) (UniProt P26038)", "lysine labeling ratio R10:1": "1.22 (active)"},
      {"target": "UniProt O60245 (lysine site: K310)", "lysine labeling ratio R10:1": "2.88 (inactive)"},
      {"target": "FKBP4 (lysine site: K390) (UniProt Q02790)", "lysine labeling ratio R10:1": "3.84 (inactive)"},
      {"target": "GPC1 (lysine site: K236) (UniProt P35052)", "lysine labeling ratio R10:1": "3.17 (inactive)"},
      {"target": "EPHB4 (lysine site: K267) (UniProt P54760)", "lysine labeling ratio R10:1": "3.27 (inactive)"},
      {"target": "PRDX2 (lysine site: K92) (UniProt P32119)", "lysine labeling ratio R10:1": "6.57 (inactive)"},
      {"target": "CDK5 (lysine site: K33) (UniProt Q00535)", "lysine labeling ratio R10:1": "6.8 (inactive)"},
      {"target": "CSPG4 (lysine site: K465) (UniProt Q6UVK1)", "lysine labeling ratio R10:1": "1.56 (active)"},
      {"target": "CDCP1 (lysine site: K71) (UniProt Q9H5V8)", "lysine labeling ratio R10:1": "2.07 (inactive)"},
      {"target": "UniProt P25705 (lysine site: K167)", "lysine labeling ratio R10:1": "2.05 (inactive)"},
      {"target": "UniProt Q8N441 (lysine site: K30)", "lysine labeling ratio R10:1": "3.03 (inactive)"},
      {"target": "ATP6V0A1 (lysine site: K70) (UniProt Q93050)", "lysine labeling ratio R10:1": "0.55 (active)"}
    ]}
  ]
}
